Test [1] in a line: HepG2 liver cancer cell viability effects, profiling panel, resazurin fluorescence, 24 h, PK04 Diversity Set (AID 1172). Further: test concentration not given here. The settings on record: higher = more signal. (Alamar Blue is a resazurin reagent that responds to reducing activity.)
The nature of test [2]: basal S. cerevisiae growth modulation, no modifier, primary screen, OD600, strain BY4716, 24 h, basal condition (AID 1173). The settings on record: OD600, 24 h, higher = more signal, called active from +8 up or from −8 down.
Test [3] can be described thus: MM1S myeloma cell viability, profiling panel, resazurin fluorescence, basal, 24 h, PK04 Diversity Set (AID 1174).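 Further: MM1S multiple myeloma cell line; test concentration not given here.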 The settings on record: higher = more signal, called active from +8 up or from −8 down.
Test [4] deals with Dihydroorotate dehydrogenase (quinone), mitochondrial (Plasmodium falciparum (isolate 3D7)) (UniProt Q08210). Kind of test: PfDHODH enzyme inhibitors, primary screen, biochemical, C-terminal His tag, absorbance 600 nm (AID 1175).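 Further: recombinant parasite enzyme with a five histidine tag at its C terminus; test concentration not given here.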 The conditions noted are these: DCIP absorbance 600 nm, higher = more signal, called active from +8 up or from −8 down.
Sequence of Dihydroorotate dehydrogenase (quinone), mitochondrial (Plasmodium falciparum (isolate 3D7)) (Q08210 whole entry, looked up): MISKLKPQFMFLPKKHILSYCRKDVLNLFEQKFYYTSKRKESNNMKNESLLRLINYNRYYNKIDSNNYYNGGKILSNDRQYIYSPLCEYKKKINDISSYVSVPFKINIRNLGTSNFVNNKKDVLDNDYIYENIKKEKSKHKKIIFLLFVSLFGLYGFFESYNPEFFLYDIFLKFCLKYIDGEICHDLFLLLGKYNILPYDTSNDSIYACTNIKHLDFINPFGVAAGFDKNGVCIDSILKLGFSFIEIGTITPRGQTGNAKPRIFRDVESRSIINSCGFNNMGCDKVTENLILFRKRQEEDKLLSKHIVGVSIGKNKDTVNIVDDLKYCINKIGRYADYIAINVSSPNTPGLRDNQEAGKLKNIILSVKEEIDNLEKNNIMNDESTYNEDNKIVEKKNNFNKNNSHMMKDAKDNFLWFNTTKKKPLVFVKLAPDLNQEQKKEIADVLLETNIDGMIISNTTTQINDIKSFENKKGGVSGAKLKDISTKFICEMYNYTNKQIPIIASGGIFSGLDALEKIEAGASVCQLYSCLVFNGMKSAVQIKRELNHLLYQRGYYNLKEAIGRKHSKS
Test [5] is described as follows: P. aeruginosa biofilm formation inhibitors, primary screen, strain PAO1, LB-PBS medium, absorbance 600 nm (AID 1176). Further: test concentration not given here. The settings on record: P. aeruginosa PAO1 growth/biofilm, A600, 12 h; higher = more signal.
Test [6] can be described thus: S. cerevisiae RM11-1a growth modifiers, primary screen, strain RM11-1a, OD600, basal, 24 h (AID 1177).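 Further: cultures grown under basal conditions with no added stressor; test concentration not given here.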 The conditions noted are these: OD600, 24 h, higher = more signal, called active from +8 up or from −8 down.
Test [7] in a line: E. coli acrAB mutant growth effects, primary screen, E. coli filamentation inducers, strain DRC39, OD650, 24 h (AID 1178).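 Further: growth measured as culture turbidity by optical density at 650 nm; test concentration not given here.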 The settings on record: higher = more signal, called active from +8 up or from −8 down.
A short description of test [8]: E. coli acrAB mutant growth effects, primary screen, E. coli filamentation inducers, strain DRC39, OD650, 48 h (AID 1179).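 Further: screen aims at cell division blockers that make cells filament.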 The settings on record: E. coli DRC39 delta-acrAB growth, higher = more signal, called active from +8 up or from −8 down.
Test [9] is described as follows: RPMI8226 myeloma cell viability, profiling panel, resazurin fluorescence, basal, 24 h, PK04 Diversity Set (AID 1180).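 Further: RPMI8826 multiple myeloma cell line at 5000 cells per well; test concentration not given here.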 The settings on record: higher = more signal.
In test [10] the target is E3 ubiquitin-protein ligase XIAP (Homo sapiens) (UniProt P98170). The experiment in a line: XIAP binders, primary screen, biophysical, small-molecule microarray, fluorescence 635 nm (AID 1181).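 Further: score merges 667 nm emission and signal to noise over triplicate slides.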 The settings on record: small-molecule microarray binding, higher = more signal.
Sequence of E3 ubiquitin-protein ligase XIAP (Homo sapiens) (P98170 whole entry, looked up): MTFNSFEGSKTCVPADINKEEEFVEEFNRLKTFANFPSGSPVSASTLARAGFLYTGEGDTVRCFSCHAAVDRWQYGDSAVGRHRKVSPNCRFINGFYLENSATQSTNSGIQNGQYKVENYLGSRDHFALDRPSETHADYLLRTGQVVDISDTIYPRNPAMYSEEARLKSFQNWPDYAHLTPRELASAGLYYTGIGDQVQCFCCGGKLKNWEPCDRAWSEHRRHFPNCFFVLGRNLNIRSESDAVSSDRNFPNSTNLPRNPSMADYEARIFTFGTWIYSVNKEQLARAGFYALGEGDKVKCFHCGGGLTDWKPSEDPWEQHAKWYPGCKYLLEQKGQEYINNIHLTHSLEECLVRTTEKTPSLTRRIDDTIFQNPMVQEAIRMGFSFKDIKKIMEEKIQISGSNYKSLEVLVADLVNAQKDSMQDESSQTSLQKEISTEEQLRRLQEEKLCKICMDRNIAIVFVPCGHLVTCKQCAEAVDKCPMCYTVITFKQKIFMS

SMILES strings stand for the structures. Activity calls are given as the source filed them. Unless noted, how the calls were made is not given here.

For the compound `COCC(=C=CC[C@H](O)c1ccccc1OCCO)CCO`, the z-score is -0.504 in [1]; -0.547 (inactive) in test [2]; -0.251 (inactive) in test [3]; 0.26 (inactive) in test [5]; 0.338 (inactive) in test [6]; -0.135 (inactive) in test [7]. The values for the z-score in [8] and in [9] were -0.113 (inactive) and -0.672, respectively. The composite z-score in test [4] was -0.799 (inactive); in test [10], -0.252.

Turning to `C=CCC(OC(C)=O)[C@@H]1[C@@H](N(Cc2ccc(-c3ccccc3)cc2)C(=O)Cc2ccc(F)cc2)c2cc(OCCCO)ccc2N1C(=O)c1ccc2ccccc2c1` (stereo not given in full), the z-score in test [1] is -0.228; in [2], -0.458 (inactive); in [3] it was 0.376 (inactive); in test [5], 0.0885 (inactive); in test [6] it was -0.198 (inactive); in test [7] it was -0.794 (inactive). In addition, the z-score in test [8] is -0.397 (inactive); in test [9], -0.112. The composite z-score is 0.683 (inactive) in test [4] and -0.146 in test [10].

`CC(C)Cc1ccc(CN2CC[C@@H](N)C2)cc1`: the z-score was 1.51 in test [1]; -12.8 (active) in [2]; -1.49 (inactive) in [3]; -0.271 (inactive) in test [5]; -0.0782 (inactive) in test [6]; 1.47 (inactive) in [7]. Also, the z-score in test [8] was 0.611 (inactive); in [9] it was -0.681. Further, the composite z-score in test [4] was 4.28 (inactive); in test [10], -0.269.

For `C=CC[C@]1(C(=O)N2CCOCC2)N=C(c2ccc(OCCCO)cc2)O[C@H]1c1ccccc1N=[N+]=[N-]`, the z-score in test [1] is 0.101; in test [2], -1.01 (inactive); in test [3] it was -0.454 (inactive); in [5], -0.167 (inactive); in [6], 0.275 (inactive); in test [7], 1.31 (inactive). For the same compound, the z-score in test [8] is 0.844 (inactive); in test [9], -0.266. Besides, the composite z-score in test [4] is 0.846 (inactive); in test [10], 0.179.

In the case of `C=CC[C@@]1(C(=O)N2CCCCC2)N=C(c2ccc(OCCCO)cc2)O[C@@H]1c1ccccc1CN=[N+]=[N-]`, the z-score was 0.0157 in test [1]; -0.924 (inactive) in test [2]; -1.13 (inactive) in test [3]; 0.205 (inactive) in test [5]; 0.607 (inactive) in [6]; 0.673 (inactive) in [7]. Moreover, the z-score in test [8] was -0.526 (inactive); in test [9], -1.97. In addition, the composite z-score in [4] was -0.0512 (inactive); in [10], 0.0297.

For `C=CC[C@]1(C(N)=O)COC(c2ccc(OCCCO)cc2)=N1`, the z-score in test [1] is 1.4; in test [2], 0.412 (inactive); in test [3], -0.801 (inactive); in test [5], -0.814 (inactive); in [6], 0.75 (inactive); in test [7], 1.12 (inactive). Besides, the z-score is 1.83 (inactive) in [8] and 0.679 in test [9]. Further, the values for the composite z-score in test [4] and in test [10] were 0.94 (inactive) and -0.095, respectively.

On to `COc1ccc([C@H]2C[C@H]3C(I)=C[C@@H]2C(=O)[C@]32CO2)cc1`, for which the z-score in [1] is 0.91; in test [2], -9.78 (active); in [3], -0.306 (inactive); in test [5] it was 0.167 (inactive); in test [6] it was -1.14 (inactive); in test [7], 1.73 (inactive). The values for the z-score in [8] and in test [9] were 0.344 (inactive) and 0.867, respectively. The composite z-score is -0.174 (inactive) in test [4] and 0.288 in [10].

In the case of `C=CCNC(=O)[C@@H]1[C@H]2C(=O)O[C@H](c3ccccc3)[C@H](c3ccccc3)N2[C@H](c2ccc(OCCO)cc2)[C@@]12C(=O)N(C(=O)OCCOC)c1ccc(C#CCNC(N)=O)cc12`, the z-score in [1] was -1.09; in test [2] it was 1.04 (inactive); in [3], -0.58 (inactive); in [5], 0.958 (inactive); in test [6], 2.78 (inactive); in [7] it was 0.589 (inactive). The z-score is 0.0924 (inactive) in test [8] and 0.853 in test [9]. For the same compound, the composite z-score is -0.132 (inactive) in test [4] and -0.16 in test [10].

In the case of `C#CCNCc1ccccc1`, the z-score was -0.0158 in test [1]; -1.11 (inactive) in test [2]; 0.642 (inactive) in test [3]; -0.677 (inactive) in [5]; -0.389 (inactive) in test [6]; -0.758 (inactive) in [7]. The z-score was -0.624 (inactive) in test [8] and 0.353 in test [9]. The composite z-score in test [4] is -0.631 (inactive); in [10] it was -0.0848.

Consider `CCCC=C(CCC)[C@@H](NC(=O)OCC(C)C)c1ccccc1`, for which the z-score is -0.624 in [1]; 1.08 (inactive) in [2]; -0.863 (inactive) in [3]; 2.77 (inactive) in test [5]; 0.396 (inactive) in [6]; -0.526 (inactive) in test [7]. Besides, the results for the z-score in [8] and in test [9] were -1.64 (inactive) and 0.0342, respectively. Also, the composite z-score in test [4] is -4.03 (inactive); in test [10], -0.0852.

For the compound `C=CC[C@]12N=C(c3ccc(OCCCO)cc3)O[C@H]1c1ccccc1N(CCS(=O)(=O)c1ccccc1)C2=O`, the z-score was 1.49 in test [1]; -0.298 (inactive) in test [2]; -1.58 (inactive) in test [3]; -0.0988 (inactive) in test [5]; 1.05 (inactive) in test [6]; 0.611 (inactive) in [7]. Moreover, the results for the z-score in test [8] and in [9] were -0.0546 (inactive) and -0.585, respectively. Further, the composite z-score in test [4] is 0.0191 (inactive); in [10], -0.271.

`CO[C@H]1O[C@H](CO)[C@@H](OC(=O)Nc2ccccc2)[C@@H]2OC(=O)[C@@H](Cc3ccc4ccccc4c3)C/C=C/C[C@H](Cc3ccc4ccccc4c3)C(=O)O[C@@H]12`: the z-score in test [1] was -1.72; in test [2], -0.456 (inactive); in [3], -0.588 (inactive); in [5], 0.509 (inactive); in test [6], -0.474 (inactive); in test [7], 1.13 (inactive). The z-score was 1.09 (inactive) in test [8] and -1.15 in test [9]. Moreover, the results for the composite z-score in test [4] and in [10] were -2.21 (inactive) and 1.54, respectively.

For `COCCOC(=O)N1C(=O)[C@@]2(c3cc(C#CC4=CCCCC4)ccc31)[C@H](c1ccc(OCCO)cc1)N1[C@H](c3ccccc3)[C@H](c3ccccc3)OC(=O)[C@H]1[C@@H]2C(=O)N1CCc2cc(OC)c(OC)cc2C1`, the z-score was -0.248 in test [1]; 0.683 (inactive) in test [2]; -0.607 (inactive) in [3]; 2.68 (inactive) in test [5]; 4.26 (inactive) in test [6]; 0.118 (inactive) in test [7]. Further, the z-score in test [8] was 0.796 (inactive); in test [9], 0.474. Besides, the composite z-score is -0.0879 (inactive) in test [4] and -0.0872 in test [10].

For the origin of these results see PubChem BioAssay.
